Hit rate of the full screen: of about 320,000 compounds, about 2,100 (0.66%) were called active. Inconclusive results (about 53%) are left out. The call rests on the fitted dose curve; in most records, active means well fitted inhibition curve with a large enough effect in the signal ratio, with a control signal flat (not every such curve was filed as active); inconclusive means small, poorly fitted or top-dose-only effect, or effect the other way, or a change in a side signal; inactive means flat fitted curve, though single readings scatter; the % refers to the signal ratio. The full list was thinned out, with actives kept by preference.
test: qHTS Assay for Lipid Storage Modulators in Drosophila S3 Cells; settings: BODIPY lipid droplet fluorescence, 18-24 h, cells fed with added oleic acid; cell number change: measured here: cell count max response; series mostly up to 46.1 µM; lipid storage change, negative = inhibition: at the top concentration;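 on cell number change: cells counted by Cell Tracker Red CMTPX staining in the red channel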; on lipid storage change, negative = inhibition: on the % scale 0 is the no-effect control and ±100 the full control effect
In short: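 Drosophila S3 cells loaded with oleic acid (400 uM, as added) and compounds at several concentrations; lipid droplets imaged by 488-nm laser-scanning cytometry, 500–530 nm intensity and object ratio to cell channel. Percent activity normalized to 20 uM Triacsin C.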
Potency means the concentration at half of the fitted maximal effect.

Row | SMILES | outcome | cell number change [%] | lipid storage change, negative = inhibition | Potency
1 | CCCn1c(N)c(C(=O)CN(C)CC(=O)Nc2c(Cl)cccc2Cl)c(=O)[nH]c1=O | inactive | -5.76 |  | 
2 | Cc1cc(Br)ccc1NC(=O)C(C)c1ccc([N+](=O)[O-])cc1 (stereo not drawn) |  | 6.98 | 1.08% (inactive) | 
3 | Cc1ccccc1C(=O)NCCn1cc(SCC(=O)NCC2CCCO2)c2ccccc21 (stereo not drawn) |  | 4.31 | -8.86% (inactive) | 
4 | Cc1ccc(OCC(=O)Nc2ccccc2C(=O)N2CCCCC2)cc1 | inactive | 24.3 |  | 
5 | COc1cc(OC)cc(C(=O)NC(=S)NNC(=O)Cc2cccs2)c1 |  | 0.453 | 14.8% (inactive) | 
6 | CC(C)(C)c1cc(OC(=O)c2ccncc2)ccc1O |  | -10.2 | -0.115% (inactive) | 
7 | COc1ccc(NC(=O)C2C(c3ccccc3)C2(Cl)Cl)cc1 (stereo not drawn) | inactive | 19.2 |  | 
8 | O=C(COC(=O)Cn1cnc2ccccc21)NCc1ccc(F)cc1 |  | 21.3 | 6.01% (inactive) | 
9 | Cc1ccc(NC(=O)CSc2nnc(CNC(=O)c3ccco3)n2C)cc1 |  |  | 18% (inactive) | 
10 | Cc1cc(C)n2nc(C(=O)NNC(=O)c3ccccc3)nc2n1 |  | 14 | 9.61% (inactive) | 
11 | CN(CC(=O)Nc1cccc(F)c1)C(=O)c1cc(-c2ccccc2)nc2ccccc12 |  |  | 3.36% [at 0.0737 µM] (inactive) | 
12 | COCC(=O)N1CCC(Oc2ccc(C(=O)NCc3cc(C)n(C)n3)cc2)CC1 |  | -3.12 |  | 16.4 µM (active)
13 | O=C(CSc1ncnc2c1nnn2Cc1ccccc1)NC1CCCCC1 |  | -19.4 | -3.24% (inactive) | 
14 | O=C(CN1C(=O)/C(=C/c2ccco2)SC1=S)Nc1ccc(C(=O)O)c(O)c1 |  | 25.4 |  | 20.6 µM (active)
15 | N#CC1(NC(=O)COc2ccc(S(=O)(=O)N3CCCC3)cc2[N+](=O)[O-])CCCCC1 |  | -3.48 | 0.304% (inactive) | 
16 | COc1ccccc1CNC(=O)CCCc1nnc2n(C)c(=O)c3sccc3n12 |  | 11.8 |  | 1.3 µM (active)
17 | CCc1cc(=O)oc2cc(OCC(=O)NCCCN3CCCC3=O)c(Cl)cc12 |  | 11.6 |  | 16.4 µM (active)
18 | CCCCC(=O)NC(c1ccc(C(C)C)cc1)c1ccc2cccnc2c1O (stereo not drawn) |  | -28.4 |  | 18.4 µM (active)
19 | COc1cn(-c2ccccc2)nc1C(=O)OCC(=O)Nc1ccc(C)c(C)c1 |  | -22.3 | 8.1% (inactive) | 
20 | Cc1ncoc1C(=O)Nc1cccc(Cl)c1C | inactive |  |  | 

Row | SMILES | outcome | cell number change [%] | lipid storage change, negative = inhibition | Potency
21 | Cc1ccc(NC(=O)c2cccs2)cc1NC(=O)c1cccc(F)c1 |  | 9.07 | 16.8% (inactive) | 
22 | CCOC(=O)N1CCN(C(=O)c2ccc3nc(N4CCCCC4)sc3c2)CC1 | inactive | -1.93 |  | 
23 | CC(C)(C)C(=O)COC(=O)c1ccc(O)cc1 |  | 15.5 | 8.5% (inactive) | 
24 | COc1cccc(NC(=O)C(Cc2ccccc2)n2cccc2)c1 (stereo not drawn) |  | 23.9 | 15% (inactive) | 
25 | Cc1ncoc1C(=O)NCc1ccccc1Cl |  | -13.1 | -6.9% (inactive) | 
26 | O=C(Nc1ccc(Cl)c(Cl)c1)OCCNC(=O)c1ccncc1 |  | 19.3 | 6.78% (inactive) | 
27 | Nc1cc(N)nc(SCCN2CCCCC2)n1 |  | 3.17 |  | 0.0184 µM (active)
28 | O=C(O)CSc1nnc(-c2ccccc2O)n1Cc1ccccc1 |  | 0.192 |  | 25.9 µM (active)
29 | COCCOC(=O)c1c(NC(=O)COC(=O)c2ccc(C)o2)sc(C(N)=O)c1C |  | -10.2 | -24.5% (inactive) | 
30 | COc1ccccc1NC(=O)CCc1c(C)[nH]c(=O)c(C#N)c1C |  | 16.5 | -20.9% (inactive) | 
31 | COc1cccc(-c2nc(CS(=O)(=O)CC(=O)NCc3ccccc3)c(C)o2)c1 |  | 1.69 | 29.1% (inactive) | 
32 | CN(C(=O)c1cccnc1)c1nnc(-c2cccnc2)s1 |  | -7.8 | 12.5% (inactive) | 
33 | CCOC(=O)NCc1ccc2[nH]c(C)cc2c1 |  | 16.1 | -10.1% (inactive) | 
34 | Cc1ccc(NC(=O)CNc2cccc(S(=O)(=O)N3CCCCC3)c2)cc1F |  |  |  | 1.46 µM (active)
35 | NNC(=O)CNC(=O)c1cccc(Br)c1 |  |  | 8.24% (inactive) | 
36 | CC1(C)CC2CC(C)(CN2C(=O)Cc2ccccc2)C1 (stereo not drawn) |  | -11.2 | 9.29% (inactive) | 
37 | CCCN1CCc2c(sc(NC(=O)c3ccc(S(=O)(=O)N(C)c4ccccc4)cc3)c2C(=O)NC)C1 |  | -17.2 |  | 4.11 µM (active)
38 | NS(=O)(=O)c1ccc(CNC(=O)c2cc(=O)c3cc(Cl)ccc3o2)cc1 | inactive | -18 |  | 
39 | Cc1ccsc1/C=N/n1cnnc1 |  | 4.23 | -1.09% (inactive) | 
40 | COc1ccc(OC)c(NC2c3ncccc3C(=O)N2Cc2ccco2)c1 (stereo not drawn) |  |  | 7.69% (inactive) | 

Row | SMILES | outcome | cell number change [%] | lipid storage change, negative = inhibition | Potency
41 | O=C(N/N=C/c1ccsc1)c1ccc2c(c1)OCO2 |  | 17 | 20% (inactive) | 
42 | Cc1cccc(C)c1NC(=O)N1C2CCC1CC(O)(c1cccnc1)C2 (stereo not drawn) |  | 9.99 | 0.613% (inactive) | 
43 | CN(C)S(=O)(=O)c1ccc(C(=O)/C=C/c2cccnc2)cc1 |  | 10.3 |  | 0.326 µM (active)
44 | Cc1ccc(CS(=O)(=O)c2ncc(Cl)c(C(=O)Nc3nnc(C(C)C)s3)n2)cc1 |  | -27.5 | -92.2% (inactive) | 
45 | COc1cccc(CNCC(O)COc2ccc(C(=O)c3ccccc3)cc2)c1 (stereo not drawn) | inactive | -29.5 |  | 
46 | Clc1ccc(C2=Nn3c(nnc3-c3cccnc3)SC2)s1 |  | -22.1 | 2.18% (inactive) | 
47 | CC(C)N1C(=O)S/C(=C/c2cccnc2)C1=O |  | 16.4 | -20.1% (inactive) | 
48 | CCOc1cc(/C=C2\SC(=N)N(c3nonc3N)C2=O)ccc1OCC(N)=O |  | 1.49 | -17.3% (inactive) | 
49 | O=S(=O)(Nc1cccc(-n2cnnn2)c1)c1cc(Br)ccc1Br |  | -10.7 |  | 20.6 µM (active)
50 | COc1ccc(CN(CC(=O)NC2CCCC2)C(=O)CCC(=O)Nc2cc(C)on2)cc1 | inactive | 2.01 |  | 
51 | CCc1ccc(-c2cc(C)no2)cc1S(=O)(=O)N1CCN(c2ccccc2OC)CC1 |  | 23.3 | -26.9% (inactive) | 
52 | CCN(CC)S(=O)(=O)c1cc(NC(=O)CNc2cccc(S(=O)(=O)N3CCOCC3)c2)ccc1C |  | -23.6 |  | 2.06 µM (active)
53 | COc1cc2oc3ccccc3c(=O)c2cc1OC |  | -9.58 | -12.2% (inactive) | 
54 | Cc1cccc(/N=C/c2nc(-c3ccccc3Br)oc2O)n1 |  | 18.5 | 8.31% (inactive) | 
55 | C=CCNC(=O)NC(=O)COC(=O)/C(C#N)=C/c1cc(C)n(CC(C)C)c1C | inactive | 19.6 |  | 
56 | CCCc1cc(=O)oc2cc(C)cc(OCC(=O)NCc3ccccn3)c12 |  | 6.85 |  | 11.6 µM (active)
57 | COc1cc(-n2c(=O)c3ccccc3n(CC(=O)c3ccc(Br)cc3)c2=O)cc(OC)c1OC |  | 7.89 | -0.64% (inactive) | 
58 | Cc1cc[n+](CC(=O)N2CCCc3ccccc32)cc1 |  | -2.96 | -6.44% (inactive) | 
59 | O=C(NCc1n[nH]c(=S)n1-c1ccccc1)c1ccc(S(=O)(=O)N2CCCCC2)cc1 |  |  | -0.121% (inactive) | 
60 | COc1ccc(C(C(=O)NC2CCCC2)N(C(=O)c2snc(C(N)=O)c2N)c2cc(C)ccc2OC)cc1OC (stereo not drawn) |  | -1.28 | -18.1% (inactive) | 
